High-throughput results as filed in PubChem.
Shown are actives, neighbours in structure and some others; about 21% of the full set was active somewhere.
HCMV inh: inhibitors of human cytomegalovirus. HFF cells, HCMV-luciferase reporter, 72 h; hits give low values. activity change, negative = inhibition, % at 57.5 µM. 410,000 compounds, 4.5% hits. AID 1259415; in the data active = activity change below about -60%; inconclusive = no clear call, values can overlap the other calls; inactive = above about -39%; also: % is scaled to controls: 0 for no effect and ±100 for the full control effect
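Human foreskin fibroblasts infected with luciferase-reporter HCMV at MOI 1 PFU/cell, compounds at two doses. Luciferase measured 72 h post infection; normalized to buffer-only basal and Salinomycin (10uM) controls.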
HCV inh: blocks hepatitis C virus; Huh7.5.1 HCVcc-Cre infection, luciferase reporter, 44 h; 340,000 compounds, 3.4% hits; Potency, µM (doses to about 41.8 µM), for inactives: at the highest dose activity change, negative = inhibition, usual class: inhibitors; AID 651820; also: potency is read from the fitted curve at half-maximal effect; % is scaled to controls: 0 for no effect and ±100 for the full control effect
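Cells seeded at 1,000/well and cultured 4 h, then compounds added followed by HCVcc-Cre virus (~0.5 moi). After 44 h further culture, luciferase substrate was added, plates held 15 min at room temperature, and luminescence read for 15 sec.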
CHX counter-1: counter-screen for Shiga toxin inhibitors: cycloheximide protein synthesis inhibition; cell reporter, cycloheximide protein synthesis inhibition counterscreen; max response, %; 300,000 compounds, 12% hits; AID 2314; in the data active = max response mostly above about 13%, no sharp cut-off; inactive = mostly below about 14%; also: read at 38.3 µM for the half of the compounds with a filed dose; 0% is about no effect
Pf growth 96h: P. falciparum growth inhibition at 96 hour, primary screen for plastid delayed-death inhibitors; P. falciparum luciferase reporter growth, 96 h; Potency, µM (highest dose often 28.7 µM), without a hit: at the top dose activity change, negative = inhibition, hits mostly inhibitors; 320,000 compounds, 6.9% hits; also: potency is read from the fitted curve at half-maximal effect; % is scaled to controls: 0 for no effect and ±100 for the full control effect
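Two-generation exposure (96 h) targets delayed-death phenotype. Reporter parasites carrying integrated firefly luciferase, in red cells at 2% hematocrit and 0.05% parasitemia final, kept at 37 C, 5% CO2; luminescence loss indicates inhibition.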
Pf growth 48h: inhibits P. falciparum growth in the first generation, 48 h; Potency, µM (doses to about 28.7 µM), without a hit: top-dose activity change, negative = inhibition, actives largely listed as inhibitors; 310,000 compounds, 5.9% hits; P. falciparum luciferase growth in erythrocytes, 48 h; also: potency is read from the fitted curve at half-maximal effect; % is scaled to controls: 0 for no effect and ±100 for the full control effect
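Erythrocytes infected with P. falciparum carrying an integrated firefly luciferase reporter (2% hematocrit, 0.1% parasitemia final) were exposed to compounds in RPMI 1640 with 0.5% Albumax at 37 C, 5% CO2. Growth inhibition was scored as reduced luminescence.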
Shiga inhibitor: inhibitors of Shiga toxin in Vero cells; Vero cells, Shiga toxin protein synthesis inhibition reporter; inhibition, % at 38.7 µM; 290,000 compounds, 9.2% hits; AID 2315; in the data active = inhibition mostly above about 28%, no sharp cut-off; inactive = mostly below about 43%; also: 0% is about no effect
CHX counter-2: affects protein synthesis reporter in cycloheximide counter-screen; shares compounds with Shiga inhibitor; Cycloheximide counterscreen, protein synthesis reporter, Shiga toxin assay; Potency, µM (top dose mostly 38.3 µM), inactives show at the top dose activity (activation), usual class: activators; 510 compounds, 3% hits; calls by dose curve; also: potency is read from the fitted curve at half-maximal effect; 0% is about no effect
* = called active by the depositor; u = inconclusive; x = no result shown; + = active, no number; [ ] = remark or other dose. Unless noted, calls follow the shape of the dose curve; as a rule, active = well fitted inhibition curve with a large enough effect; inconclusive = small, poorly fitted or top-dose-only effect, or another doubt; inactive = no such curve, though single readings can be large or run the other way.

SMILES | HCMV inh | HCV inh | CHX counter-1 | Pf growth 96h | Pf growth 48h | Shiga inhibitor | CHX counter-2
CN1CCN(Cc2ccc(N)cc2)CC1 | -9.5 | 2.1% | 8.1 | 56.1% | 68.9% | 27.3* | 1.1%
Cc1nn(CC(=O)Nc2ccccn2)c(=O)c2ccccc12 | -0.9 | 10.0% | 1.3 | 3.6% | 6.3% | 9.7 | x
CC(C)c1ccc(NC(=O)N2CCCC2C(=O)Nc2ccc(-n3cnnn3)cc2)cc1 (stereo not given) | 44.8 | 11.4% | 14.4 | 7.7% | 11.9% | 28.8* | 2.1%
CCN(CC)c1ccc(/C=C2\C(=N)N3N=C(CC(=O)N4CCOCC4)SC3=NC2=O)cc1 | 82.8 | 9.1% | 8.8 | u | -18.9% | 14.5 | x
O=C(/C=C/Nc1ccc(F)cc1F)c1ccco1 | 119.5 | u | 9.8 | -35.0% | 46.8% | 48.7* | 0.252µM*
CCN(CC)c1ccc(NC(=O)c2cnc3c(-c4ccccc4)c(C)nn3c2C)c(C)c1 | -14.1 | x | x | x | x | x | x
O=C(c1ccc(N2CCOCC2)nc1)N1CCOCC1 | -11.3 | -18.3% | 1.4 | 8.1% | 22.0% | 57.6* | 4.6%
Cc1ccc(Cn2c(-n3nc(C)cc3C)nc3c2c(=O)[nH]c(=O)n3C)cc1 | 67.8 | 0.2% | -1.9 | 14.7% | u | -7.7 | x
O=C(Sc1cccc2cccnc12)c1ccccc1Br | -96.9* | x | 7.6 | 4.65µM* | 1.31µM* | 40.7* | 9.3%
CC(c1ccco1)N(C(=O)c1cc(Cl)cc(Cl)c1)c1ccccn1 (stereo not given) | -62.1* | -24.9% | 1.1 | u | -25.3% | 24.4* | -0.7%
COc1ccc(C(=O)CC(=O)C(=O)Nc2ccc(C)cc2Cl)cc1 | 2.5 | 10µM* | 8.5 | 5.9% | x | 21.8* | -1.9%
CCn1c(SCC(=O)NCc2ccco2)nc2c1c(=O)n(C)c(=O)n2C | 11.9 | 0.5% | -2.3 | -34.4% | 16.1% | 68.2* | -1.1%
COc1ccccc1CNC(=O)CCc1c(C)nn(-c2ccc(N3CCCCC3)nn2)c1C | -32.3 | x | x | x | x | x | x
O=C(NCCCn1ccnc1)c1cc(-c2ccncc2)nc2ccccc12 | -25.3 | 2.3% | -12.5 | -2.6% | -21.1% | 14.7 | x
O=C(Nc1nnc(-c2ccccc2)s1)c1ccc(F)cc1 | -1.3 | u | 9.4 | -7.3% | 92.6% | 33.8 | x
COc1ccc(S(=O)(=O)Nc2c(C(=O)O)[nH]c3ccccc23)cc1OC | 48.9 | 10.3% | 16.3 | -18.2% | 4.0% | 29.8* | 5.4%
O=C(CCCOc1ccccc1)NN1C(=O)NC2(CCCCC2)C1=O | -0.2 | -13.6% | x | 22.0% | -15.2% | x | x
O=C(CNC(=O)Cc1ccccc1)NCc1cccs1 | 12.8 | 19.3% | x | 56.5% | 1.3% | x | x
O=C(Cn1nc(C(=O)O)c2ccccc2c1=O)Nc1nc(-c2ccccc2)cs1 | 0.8 | 13.6% | 5.7 | 113.4% | 87.9% | 39.6* | u
C=C1C(O)C2OC3(CCC(/C=C/C(C)C4CC(C)=CC5(OC(CC(C)(O)C(=O)O)CCC5O)O4)O3)CCC2OC1C(O)CC(C)C1OC2(CCCCO2)CCC1C (stereo not given) | x | x | -3.4 | x | x | + | 3.5%
CN(C)S(=O)(=O)c1ccc(C(=O)Nc2c(C(=O)Nc3ccc(F)cc3)oc3ccccc23)cc1 | 10.6 | x | x | x | x | x | x
Cc1cc2cc(CNC(=S)NCc3ccccc3)ccc2n1C | u | 13.8% | -1.1 | 43.9% | -26.5% | 35.0 | x
O=C(Cc1ccc(Cl)cc1)N/N=C/c1c(Cl)cccc1Cl | -8.5 | 4.9% | -2.6 | 17.5% | 36.8% | -14.8 | x
O=C(COC(=O)/C=C/c1cccs1)Nc1nc(-c2ccccc2)cs1 | 88.5 | -8.4% | 2.6 | u | -17.6% | 46.0* | 5.2%
O=C(NCc1ccc(Cl)cc1)C1CCN(c2ncnc3c2nc2n3CCCCC2)CC1 | 26.7 | x | x | x | x | x | x
SMILES | HCMV inh | HCV inh | CHX counter-1 | Pf growth 96h | Pf growth 48h | Shiga inhibitor | CHX counter-2
COCC#Cc1cnc2c(c1)C(=O)N([C@@H](C)CO)C[C@H](C)[C@H](CN(C)C(=O)c1ccc3c(c1)OCO3)O2 | -17.5 | x | x | x | x | x | x
O=S1(=O)N=C(N/N=C/c2ccccn2)c2ccccc21 | 31.4 | -0.8% | -1.2 | u | u | -14.3 | x
O=C(CSCc1ccc(Cl)cc1)N1CCOCC1 | -21.9 | -11.3% | 9.5 | -20.1% | 37.7% | 65.8* | 7.4%
COc1ccc(C(C)(C)C)cc1NC(=O)Cn1cnnn1 | -24.5 | 21.2% | -2.3 | 5.3% | u | -12.1 | x
COc1ccccc1-c1c(C)oc2cc(OC(=O)c3ccco3)ccc2c1=O | 30.6 | -12.5% | -0.6 | u | 17.2% | 13.1 | x
Cc1cc(N/C=C\c2nnnn2-c2ccccc2)no1 | -24.4 | -2.7% | 7.0 | 65.1% | -9.5% | 29.8* | u
O=C(C(Sc1ccccc1)c1ccccc1)N1CCOCC1 (stereo not given) | -27.0 | 17.5% | -0.6 | u | 7.2% | 45.9* | -4.3%
OC1C[N+]2(CCCCC2)C1 | -2.4 | 19.9% | -1.8 | 42.0% | u | 29.9* | -1.8%
O=S1(=O)C=C(Sc2ccc(Cl)cc2)c2ccccc2C1Cc1ccc(F)cc1 (stereo not given) | -1.5 | x | x | x | x | x | x
CC1CC(OC(=O)C(O)c2ccccc2)CC(C)(C)C1 (stereo not given) | x | x | -5.5 | 11.5% | -3.2% | 11.7 | x
O=c1c(-c2ccc(O)cc2)coc2cc(O[C@@H]3O[C@H](CO)[C@H](O)[C@H](O)[C@H]3O)ccc12 | x | x | 10.9 | x | x | 48.9* | 3.3%
CCOC(=O)n1c(O)c(N=NC(N)=S)c2cc(C)ccc21 | -16.5 | 15.0% | -3.4 | 65.0% | 64.1% | -10.4 | x
CCOC(=O)Nc1ccc2c(c1)Nc1ccccc1S2 | -3.7 | u | 16.9 | x | 46.9% | 31.1* | 2.1%
N#Cc1cc2c(nc1SCC(=O)Nc1cc(Cl)ccc1Cl)C1CCN2CC1 | -87.7* | u | -2.3 | u | u | 48.3* | u
COc1ccc(C(=O)NC2CC(C)(C)Cc3c2cnn3-c2ccccc2)cc1OC (stereo not given) | -33.6 | u | -1.5 | u | -11.2% | -4.8 | x
O=C(Nc1cccc(OC(=O)N2CCOCC2)c1)N1CCOCC1 | 1.7 | -7.4% | -1.6 | 18.4% | -2.4% | -10.7 | x
CC(C)NC(=O)c1ccc2sc([C@H]3C[C@H](O)[C@@H](CO)O3)nc2c1 | 13.5 | x | x | x | x | x | x
Cc1ccc(-c2nnc(SCC(=O)NC3CCCC3)n2C)cc1 | u | 6.4% | -1.8 | u | 32.1% | 68.9* | -0.6%
COc1ccc(C)cc1N1C(=N)/C(=C2/Nc3ccccc3S2)C(c2ccccc2)C1=O (stereo not given) | 113.8 | 13.3% | -0.9 | -104.0% | 13.1µM* | 20.7* | -2.4%
Cc1ccc(NC2=CC(c3ccccc3F)N(c3ccc(C)cc3)C2=O)cc1 (stereo not given) | 22.0 | x | x | x | x | x | x
